Assay outcomes from PubChem.
Hits are enriched below; roughly 2.1% of the tested compounds scored in any of these assays.
APP 5UTR inh = APP translation inhibition; hit rate 0.82% among 190,000; SH-SY5Y APP 5'UTR-luciferase reporter, luminescence; inhibition, % at 2 µM;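 active = inhibition above a set limit, derived from the sample mean plus 3 SD, cut at about 45% in these data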
IEC-6 cytotox = counter-screen for KLF5 inhibitors: cytotoxicity in IEC-6 cells; AID 1825; inhibition, % at 5 µM; hit rate 0.78% among 290,000; IEC-6 cytotoxicity, luminescence viability
BaF3 parental = reduces parental Ba/F3 cell viability, JAK2V617F counter-screen; CellTiter-Glo ATP luminescence; inhibition, % at 5.6 µM; hit rate 1.1% among 220,000; AID 1486;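 active = inhibition above a per-campaign cutoff, the mean inhibition of all tested compounds plus 3 SD, cut at about 27% in these data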
Ba/F3 V617F tox = lowers viability of Ba/F3 cells expressing EpoR and JAK2V617F; inhibition, % at 5.6 µM; ATP luminescence; hit rate 1.1% among 220,000; AID 1446;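 active = inhibition above the campaign mean plus 3 SD over all tested compounds, cut at about 24% in these data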;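 also: cytokine-independent growth of Ba/F3 cells driven by EpoR plus mutant JAK2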
aSyn UTR inh = MLPCN primary screen, SNCA 5' untranslated region. alpha-synuclein 5'UTR reporter, inhibitor activity. inhibition, % (tested at 7.5 µM). hit rate 0.82% among 300,000; in the data active = inhibition above about 60%;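 also: H4 neuroglioblastoma cells stably carrying SNCA 5'UTR luciferase fusion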
KLF5 inhibitor = kruppel-like factor 5 inhibition; DLD-1 KLF5 promoter-luciferase reporter, luminescence; inhibition, % at 5 µM; hit rate 0.23% among 290,000;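 active = inhibition above a per-plate limit of that plate's mean compound inhibition plus 3 SD, cut at about 60% in these data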;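 also: higher means less KLF5 promoter-driven luciferase light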
BaF3 tox 2 = counter-screen for JAK2V617F inhibitors: parental Ba/F3 viability inhibitors; shares compounds with Ba/F3 V617F tox; CellTiter-Glo luminescence; cells kept alive by added IL-3; inhibition, % at 5.6 µM; hit rate 31% among 580; AID 1520;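 active = cell growth inhibition above the hit limit set in the earlier mutant JAK2 cell screen, cut at about 27% in these data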
JAK2V617F conf = confirmation: loss of viability in JAK2V617F-dependent Ba/F3 cells. AID 1521. inhibition, % at 5.6 µM. Ba/F3 EpoR-JAK2V617F viability, CellTiter-Glo luminescence. hit rate 66% among 580. shares compounds with Ba/F3 V617F tox;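 active = mean inhibition above the hit cutoff derived in the earlier primary screen, cut at about 25% in these data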;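 also: higher means lower luminescence from reduced cell ATP and viability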
IEC-6 cytotox cf = confirmation of cytotoxic compounds in rat IEC-6 intestinal epithelial cells. shares compounds with IEC-6 cytotox. IEC-6 rat intestinal epithelial viability, luminescence. inhibition, % at 5 µM. AID 1907. hit rate 63% among 1,900
Hits are given with their value; n = inactive; x = no result given. Rule as the data show it, unless noted: active = inhibition above about 22%; inactive = the rest.

SMILES | APP 5UTR inh | IEC-6 cytotox | BaF3 parental | Ba/F3 V617F tox | aSyn UTR inh | KLF5 inhibitor | BaF3 tox 2 | JAK2V617F conf | IEC-6 cytotox cf
Cc1c(C=O)c2cc(OCc3ccccc3)ccc2n1C | x | n | x | x | n | n | x | x | x
N#Cc1ncc(-c2ccc3c(c2)OCCOCCOCCOCCOCCO3)nc1C#N | n | 32 | n | 34 | n | n | n | 43 | n
Clc1ccc(-n2nnnc2Sc2ncnc3sccc23)cc1 | 92 | n | n | 26 | n | n | n | 88 | x
O=C(NCC1CCCO1)c1ccc(NC(=O)c2cccc(Cl)c2)cc1 (centres undefined) | x | x | x | x | n | x | x | x | x
CCCc1nc([N+](=O)[O-])c(S(=O)(=O)c2ccccc2)n1CC(C)C | n | n | n | 29.3 | n | n | n | 32.7 | x
Cc1nnc(C)c2c(C)n(-c3ccccc3N)c(C)c12 | n | n | n | n | n | n | x | x | x
Cc1ccc2c(c1)cc(C(=O)NCc1ccccc1)n2C | x | n | x | x | n | n | x | x | x
COc1ccc(NC(=O)/C(Cl)=C(/Cl)S(=O)(=O)Cc2ccc(C)cc2)cn1 | 86 | 23 | n | 33 | n | n | 88 | 98 | 43
CC1(C)Cc2c(cnn2-c2cccc(F)c2)C(NC(=O)C2CCOCC2)C1 (centres undefined) | x | n | x | x | n | n | x | x | x
Cc1ccc(C)c(SCC(=O)OCC(=O)NCCNC(=O)COC(=O)CSc2cc(C)ccc2C)c1 | x | x | x | x | n | x | x | x | x
COc1cccc(N(C(=O)CCl)C(C(=O)NCCc2ccccc2)c2cccs2)c1 (centres undefined) | n | 87 | n | 99 | n | n | n | 99 | 41
CCCC(=O)N1CCN(c2ccc(NC(=O)c3ccc(Br)o3)cc2)CC1 | n | n | n | n | n | n | x | x | x
CCN1CCN(C(=O)C2CC(=O)N(c3ccc(Cl)cc3)C2)CC1 (centres undefined) | x | n | x | x | n | n | x | x | x
O=C1N/C(=C\c2ccccc2)c2ccccc21 | n | n | n | 38.4 | n | n | n | 44.8 | x
COc1ccccc1N(CC(=O)NCCN1CCOCC1)S(=O)(=O)c1ccccc1 | x | n | x | x | n | n | x | x | x
Cc1cc(C)c2c(=O)[nH]c(SCC(=O)N3CCOCC3)nc2n1 | n | n | n | n | n | n | x | x | x
CCCc1nc2ccc(N)cc2c(=O)n1Cc1ccccc1Cl | x | n | x | x | n | n | x | x | x
CC(=O)N1CCN(CC(=O)NC(=O)Nc2ccc3c(c2)OCCO3)CC1 | x | x | x | x | n | x | x | x | x
COc1ccc(-c2csc(NC3OC(=O)c4c3ccc(OC)c4OC)n2)cc1OC (centres undefined) | x | n | n | 27.2 | n | n | n | 31.2 | x
CSc1cccc(CN2CCC(CCC(=O)NC3CC3)CC2)c1 | x | n | x | x | n | n | x | x | x
COC(=O)/C=C/S(=O)(=O)c1ccc(NC(C)=O)cc1 | 83 | 27 | n | 26 | n | n | n | n | n
Cc1nc(NCc2ccccc2)[nH]c(=O)c1CCC(C)C | n | n | n | 52.6 | n | n | n | n | x
CCCCCCCC[n+]1cccc(C(=O)N(CC)CC)c1 | n | n | n | n | n | n | x | x | x
COc1ccc(NC(=O)Cc2ccc(Cl)c(Cl)c2)cn1 | n | n | n | n | n | n | x | x | x
O=C(NC1CCCc2ccccc21)c1n[nH]c(=O)c2ccccc12 (centres undefined) | n | 23 | n | 24 | 88 | n | n | 42 | 34
Cc1ccc2oc(C(=O)NCc3ccc(S(N)(=O)=O)cc3)cc(=O)c2c1 | x | n | x | x | n | n | x | x | x
C(=N\Nc1nc2ccccc2[nH]1)/c1cccc2nccnc12 | x | n | n | 49.5 | 67.3 | n | 51.0 | 63.4 | x
BrC(=C\c1ccccc1)/C=N/n1cnnc1 | 79 | 75 | n | 65 | n | n | 55 | 96 | 26
Cc1noc(C)c1CSc1nc2ccccc2c(=O)n1-c1ccccc1 | n | 30 | n | 29 | n | n | 33 | 54 | 38
CS(=O)(=O)c1nc(-c2ccco2)cc(C(F)(F)F)n1 | n | 25 | n | 42 | n | n | n | 70 | 36
